This is a sample that favours compounds with a hit; in the whole collection about 1.1% have one here.
MOR-DOR ag = agonists of OPRM1-OPRD1 heterodimerization, primary screen, cell-based, luminescence. Mu-type opioid receptor (Homo sapiens) + Delta-type opioid receptor (Homo sapiens), …. cells. activation, % at 9.3 µM. actives 0.3% (n = 340,000). AID 504326, 2011;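 note: 0% = vehicle-treated cells and 100% = reference agonist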
OPRM1-OPRD1 inv = inverse agonists of MOR-DOR heterodimerization, primary screen, cell-based, luminescence | AID 504357, 2011 | Mu-type opioid receptor (Homo sapiens) + Delta-type opioid receptor (Homo sapiens), … | cell-based MOR-DOR heterodimer luminescence, inverse agonism | actives 0.21% (n = 340,000) | inhibition, % at 9.3 µM; in the data active = inhibition above about 22%, passing the limit was not always enough;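 note: 0% = cells with DMSO and 100% = wells without cells with DMSO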
HTR5A inv ag = HTR5A inverse agonists in luminescence cell assay, primary screen, counter-screen for OPRM1-OPRD1 heterodimer inverse agonist project, full-deck HTS; inhibition, % at 9.3 µM; actives 0.083% (n = 340,000); HTR5A cell line, inverse agonism; AID 504634, 2011; in the data active = inhibition mostly above about 23%, no sharp cut-off; inactive = mostly below about 18%;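 note: 0% = cells with DMSO and 100% = no-cell wells with DMSO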
Target sequence (P47898 whole entry, looked up): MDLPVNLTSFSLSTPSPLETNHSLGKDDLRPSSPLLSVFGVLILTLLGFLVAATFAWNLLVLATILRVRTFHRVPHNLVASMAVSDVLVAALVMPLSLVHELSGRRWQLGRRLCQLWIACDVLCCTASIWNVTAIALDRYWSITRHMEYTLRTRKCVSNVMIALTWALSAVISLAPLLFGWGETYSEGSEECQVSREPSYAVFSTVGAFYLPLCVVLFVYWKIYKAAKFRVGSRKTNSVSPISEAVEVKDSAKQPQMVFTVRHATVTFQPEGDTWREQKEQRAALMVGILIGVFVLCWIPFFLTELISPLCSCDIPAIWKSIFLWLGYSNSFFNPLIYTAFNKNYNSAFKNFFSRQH
HTR5A ag = HTR5A agonists in luminescence cell assay, primary screen, counter-screen for OPRM1-OPRD1 heterodimer agonist project, full-deck HTS. 5-hydroxytryptamine receptor 5A (Homo sapiens), P47898. cell-based. activation, % at 9.3 µM. actives 0.61% (n = 340,000); in the data active = activation mostly above about 9.5%, no sharp cut-off; inactive = mostly below about 7.6%;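 note: 0% = cells with vehicle only and 100% = reference agonist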
OPRM1-D1 ag cf = agonists of MOR-DOR heterodimerization, confirmation, cell-based, luminescence. activation, % at 9.3 µM. actives 45% (n = 830). cells, luminescence complementation. shares compounds with MOR-DOR ag;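 note: 0% = vehicle-treated cells and 100% = reference agonist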
HTR5A ag ctr2 = HTR5A agonists in cells, counter-screen for OPRM1-OPRD1 heterodimer agonist project, cell-based, luminescence. activation, % at 9.3 µM. shares compounds with MOR-DOR ag. AID 504905, 2011. actives 8% (n = 830). HTR5A agonist counterscreen; in the data active = activation above about 17%;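 note: 0% = vehicle-treated cells and 100% = reference agonist response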
* marks the source's active call; other numbers are inactive results. Cut-off read from the data, not from the text of the source, unless noted: active = activation above about 18%; inactive = the rest.

`CCOC(=O)C1(CC2CCCCO2)CCN(Cc2c(C)cc(C)cc2-n2cccn2)CC1` (centres undefined) gave MOR-DOR ag 199*, OPRM1-OPRD1 inv inactive, HTR5A inv ag -29, HTR5A ag 9, OPRM1-D1 ag cf 267* and HTR5A ag ctr2 2.
Screening COc1ccc(NC(=O)N2CCCC(c3nc(-c4ccc(OC)cc4)no3)C2)cc1 (centres undefined) returned MOR-DOR ag 0, OPRM1-OPRD1 inv 1, HTR5A inv ag 0 and HTR5A ag 0.
Screening O=C(O)CNC(=O)C1(NC(=O)OCc2ccccc2)CCCC1 returned MOR-DOR ag 1, OPRM1-OPRD1 inv -4, HTR5A inv ag 2 and HTR5A ag -1.
Screening O=C(Nc1ccccc1N1CCOCC1)c1ccc2nc[nH]c2c1 returned MOR-DOR ag 19*, OPRM1-OPRD1 inv -88, HTR5A inv ag -5, HTR5A ag 2, OPRM1-D1 ag cf 16 and HTR5A ag ctr2 2.
`Cc1ccc(-c2cc(C(=O)Nc3ccncc3)c3ccccc3n2)cc1` gave MOR-DOR ag 28*, OPRM1-OPRD1 inv -153, HTR5A inv ag -31, HTR5A ag 12, OPRM1-D1 ag cf 18 and HTR5A ag ctr2 15.
CCc1ccc(OCc2n[nH]c(=S)n2C(C)CCCC(C)C)cc1 (centres undefined) was read as MOR-DOR ag 20*, OPRM1-OPRD1 inv -91, HTR5A inv ag -5, HTR5A ag 2, OPRM1-D1 ag cf 7 and HTR5A ag ctr2 18*.
COc1ccc(CN2CCc3c([nH]c4ccccc34)C2)c(OC)c1C was read as MOR-DOR ag 70*, OPRM1-OPRD1 inv -344, HTR5A inv ag 12, HTR5A ag -3, OPRM1-D1 ag cf 38* and HTR5A ag ctr2 1.
Screening Cc1cn(C2CCCCC2)c(=O)[nH]c1=O returned MOR-DOR ag -2, OPRM1-OPRD1 inv 10, HTR5A inv ag -6 and HTR5A ag 2.
Screening COc1ccc2nc3cc(Cl)ccc3c(Nc3cc(C(C)C)c(O)cc3C)c2c1 returned MOR-DOR ag 20*, OPRM1-OPRD1 inv -110, HTR5A inv ag -9, HTR5A ag 2, OPRM1-D1 ag cf 15 and HTR5A ag ctr2 3.
For NC1=C(Cl)C(=O)c2ccc(S(N)(=O)=O)cc2C1=O the results were MOR-DOR ag 39*, OPRM1-OPRD1 inv -194, HTR5A inv ag -61, HTR5A ag 16*, OPRM1-D1 ag cf 3 and HTR5A ag ctr2 2.
`CCOC(=O)CC(=O)CSc1nc(-c2ccc3c(c2)OCO3)cc(C(F)(F)F)c1C#N` gave MOR-DOR ag -1, OPRM1-OPRD1 inv 6, HTR5A inv ag -6 and HTR5A ag 2.
For O=C(Nc1ccc(Cl)c(Cl)c1)N(CCCN1CCOCC1)Cc1cccs1 the results were MOR-DOR ag 27*, OPRM1-OPRD1 inv -141, HTR5A inv ag 5, HTR5A ag -2, OPRM1-D1 ag cf -5 and HTR5A ag ctr2 -2.
For Clc1ccc(C2[C@H]3CN(Cc4cccnc4)[C@H](c4ccccc4)C34CC2(c2cccnc2)C4)cn1 (some centres undefined) the results were MOR-DOR ag 54*, OPRM1-OPRD1 inv -311, HTR5A inv ag -13, HTR5A ag -5, OPRM1-D1 ag cf 9 and HTR5A ag ctr2 8.
Screening COc1cc(Br)c(S(=O)(=O)Nc2c(C)n(C)n(-c3ccccc3)c2=O)cc1OC returned MOR-DOR ag -2, OPRM1-OPRD1 inv 12, HTR5A inv ag 3 and HTR5A ag -4.
`N#Cc1ccc(-c2csc(NC(=O)C3CC3)n2)cc1` gave MOR-DOR ag 1, OPRM1-OPRD1 inv -3, HTR5A inv ag -7 and HTR5A ag 2.
For O=C(C[C@H]1C/C=C\C[C@H](NC(=O)OCC2c3ccccc3-c3ccccc32)C(=O)O[C@H](c2ccccc2)CNC1=O)N[C@H](CO)Cc1ccccc1 the results were MOR-DOR ag 239*, OPRM1-OPRD1 inv inactive, HTR5A inv ag -144, HTR5A ag 21*, OPRM1-D1 ag cf 7 and HTR5A ag ctr2 12.
NS(=O)(=O)c1ccc(NC(=O)COC(=O)CC2Sc3ccccc3NC2=O)cc1 (centres undefined) was read as MOR-DOR ag 0, OPRM1-OPRD1 inv 0, HTR5A inv ag 8 and HTR5A ag -3.
For CCOC(=O)C1CCCN(CCc2ccccc2)C1 (centres undefined) the results were MOR-DOR ag -1, OPRM1-OPRD1 inv 3, HTR5A inv ag 6 and HTR5A ag 0.
Screening Cc1ccc([C@H]2C(C(=O)O)=CC[C@@H](c3cccs3)N2S(=O)(=O)c2ccc(C)cc2)cc1 returned MOR-DOR ag 0, OPRM1-OPRD1 inv -2, HTR5A inv ag -10 and HTR5A ag 3.
Screening CNC(=O)C1CCN(S(=O)(=O)c2c(C)noc2/C=C/c2ccc(OC)cc2)CC1 returned MOR-DOR ag -2, OPRM1-OPRD1 inv 12, HTR5A inv ag 9 and HTR5A ag -3.
CSc1cccc(NC(=O)CSc2ccc(C)cc2)c1 was read as MOR-DOR ag 6, OPRM1-OPRD1 inv -31, HTR5A inv ag 34 and HTR5A ag 2.
O=c1c2ccccc2nc2n1CCC2O (centres undefined) was read as MOR-DOR ag -2, OPRM1-OPRD1 inv 10, HTR5A inv ag -5 and HTR5A ag 3.
`COc1ccc(-c2ccc(SCC(=O)N3CCOCC3)nn2)cc1OC` gave MOR-DOR ag -1, OPRM1-OPRD1 inv 8, HTR5A inv ag 2 and HTR5A ag 0.
`Cc1ccc(-c2nnc(SCC(=O)N/N=C/c3ccc(C)s3)n2-c2ccc(C)cc2)cc1` gave MOR-DOR ag 18*, OPRM1-OPRD1 inv -87, HTR5A inv ag -16, HTR5A ag 1, OPRM1-D1 ag cf 10 and HTR5A ag ctr2 2.
CC(C)Cn1nc(C(=O)NCc2ccccc2CN2CCCC2)c2ccccc2c1=O was read as MOR-DOR ag 163*, OPRM1-OPRD1 inv inactive, HTR5A inv ag -7, HTR5A ag 3, OPRM1-D1 ag cf 4 and HTR5A ag ctr2 1.
Screening Cc1ccccc1/C=N/Nc1ccnc2cc(Cl)ccc12 returned MOR-DOR ag 21*, OPRM1-OPRD1 inv -129, HTR5A inv ag -14, HTR5A ag 5, OPRM1-D1 ag cf 22* and HTR5A ag ctr2 9.
Cc1ccc(Cn2c(=N)n(CC(O)COc3ccccc3)c3ccccc32)cc1 (centres undefined) was read as MOR-DOR ag 24*, OPRM1-OPRD1 inv -140, HTR5A inv ag 8, HTR5A ag -5, OPRM1-D1 ag cf 61* and HTR5A ag ctr2 2.
